We go through 40 compounds from PubChem BioAssay (Tox21).

Structures are written as SMILES. Records with an inconclusive call do not appear. Where a call stands in place of a potency, no number is given. Calls of active or inactive are those of the source. The call rests on the fitted dose curve; in most records, active means well fitted activation curve with a large enough effect in the repeat runs; inconclusive means weak or mixed curves; inactive means flat fitted curve, though single readings scatter.

The nature of this assay: A CellTox Green Cytotoxicity Assay to monitor cytotoxicity in HEK293 cells - 40 hour (AID 1224871). Further: nearly all actives have a fitted effect of over 45% in size. Conditions: CellTox Green fluorescence; series mostly up to 76.8 µM. The text has this:
National Center for Advancing Translational Sciences [NCATS]
NIH Chemical Genomics Center [NCGC]
U.S. Environmental Protection Agency [EPA]
National Institutes of Environmental Health Sciences [NIEHS]
National Toxicology Program [NTP]
Cell-based models are critical for drug discovery. Determining the natural cytotoxic effects resulting from test compounds is an essential research activity. A CellTox Green Cytotoxicity Assay to monitor cytotoxicity in real time of continues cell culture during 40 hours of the compound treatment was used to screen Tox21 10K library compounds in Hek293 cells. CellTox Green Cytotoxicity Assay is a nonlytic, homogeneous, biofluorescent method to measure cytotoxicity in cell culture after experimental manipulation. The assay system uses a proprietary asymmetric cyanine dye that is excluded from viable cells but preferentially stains the dead cell's DNA. […] Viable cells produce no appreciable increases in fluorescence. Therefore, the fluorescence signal produced by the binding interaction with dead cell DNA is proportional to cytotoxicity.
The mixture of Hek293 cell suspension and reagents were dispensed at 600cells/6 ul/well in 1536-well tissue culture treated black solid bottom plates using a Multidrop dispenser. After the assay plates were incubated at a 37 C/5% CO2 incubator for 5 hours, 23 nL of compounds dissolved in DMSO, positive and negative controls was transferred to the assay plate by a pintool work station. The plates were incubated at 37 C for 40 hours. The fluorescence intensity were measured at 0h, 8h, 16h, 24h, 32h and 40h time points using ViewLux plate reader during compound treatment.
For `CCC[Si](OC)(OC)OC`, the Potency result was “inactive”.

As to `CCc1c(C)[nH]c2c1C(=O)C(CN1CCOCC1)CC2` (stereo not given), the Potency result is “inactive”.

On to `Cc1cc(C)n(CO)n1`, for which the Potency result is “inactive”.

For `Cc1ccc2c(Cl)cc(Cl)c(O)c2n1`, the Potency entry was “inactive”.

As for `O=C(c1ccco1)N1CCNCC1`, the Potency entry is “inactive”.

`O=C(Nc1ccc2c(c1)Cc1ccccc1-2)C(F)(F)F`: the Potency entry was “inactive”.

Turning to `Nc1ncnc2c1ncn2[C@@H]1O[C@H](CO)[C@@H](O)[C@H]1O`, the Potency result was “inactive”.

Consider `CC1(C)C(=O)NC(=O)N1CO`, for which the Potency entry was “inactive”.

On to `O=C(O)c1ccc2cc(O)ccc2c1`, for which the Potency entry is “inactive”.

Regarding `CC(C)=CCCC(C)C=O` (stereo not given), the Potency entry is “inactive”.

On to `C=C[Si](OCC)(OCC)OCC`, for which the Potency result was “inactive”.

Regarding `CCOC(OCC)OCC`, the Potency result was “inactive”.

For `CC(C(=O)O)c1ccc(/C=C2\CCCCC2=O)cc1` (stereo not given), the Potency result was “inactive”.

With `Cc1ccccc1CCO`, the Potency result is “inactive”.

`O=C(OCCOCCOCCOC(=O)c1ccccc1)c1ccccc1`: the Potency result is “inactive”.

`C1CCN(CN2CCCCC2)CC1`: the Potency entry was “inactive”.

In the case of `C=CC(C)(O)CC/C=C(/C)CCC=C(C)C` (stereo not given), the Potency entry is “inactive”.

Consider `CCC(=O)O[C@@H]1C[C@H]2CC[C@]1(C)C2(C)C`, for which the Potency entry was “inactive”.

Take `CCc1ccc(C(=O)C(C)CN2CCCCC2)cc1` (stereo not given): the Potency result was “inactive”.

Take `N#C[C@@H]1CC(F)(F)CN1C(=O)CNC1CC2CCC(C1)N2c1ncccn1` (stereo not given in full): the Potency entry is “inactive”.

Take `C[C@@H](O)[C@H]1C(=O)N2C(C(=O)O)=C(S[C@@H]3CN[C@H](CNS(N)(=O)=O)C3)[C@H](C)[C@H]12`: the Potency result was “inactive”.

On to `Cc1c(Cl)cccc1[N+](=O)[O-]`, for which the Potency entry is “inactive”.

As to `CCCC(=O)OCCC(C)C`, the Potency result is “inactive”.

Take `CCN(CCCCOC(=O)c1ccc(OC)c(OC)c1)C(C)Cc1ccc(OC)cc1` (stereo not given): the Potency entry was “inactive”.

In the case of `O=C(c1ccc(Cl)cc1)c1ccc(Cl)cc1`, the Potency entry was “inactive”.

For `CCCOC(C)=O`, the Potency entry was “inactive”.

Regarding `CC(O)C(C)O` (stereo not given), the Potency result is “inactive”.

With `CCOC(C)OCC`, the Potency entry is “inactive”.

`COc1ccc(C(=O)c2ccc(C)cc2)c(O)c1`: the Potency entry was “inactive”.

`O=C(C1CCCCC1)N1CC(=O)N2CCCc3ccccc3C2C1` (stereo not given): the Potency result was “inactive”.

Turning to `CCCCCCCCCCCCSCCOCCO`, the Potency entry was “inactive”.

As to `CC1(C)[C@@H]2CC[C@]3(C2)[C@@H]1C(=O)CCC3(C)C`, the Potency result was “inactive”.

In the case of `O=C(O)c1cc(C(=O)O)cc([N+](=O)[O-])c1`, the Potency result is “inactive”.

As to `Nc1ccc(F)cc1F`, the Potency entry is “inactive”.

In the case of `CC/C=C/CCO`, the Potency entry is “inactive”.

Take `O=C(OCCCCCOC(=O)c1ccccc1)c1ccccc1`: the Potency entry was “inactive”.

In the case of `Nc1ccc(-c2ccc(F)cc2)cc1`, the Potency result was “inactive”.

For `OCCCO`, the Potency entry was “inactive”.

For `CC1=C(C)C(=O)C(C(CCCCCC(=O)O)c2ccccc2)=C(C)C1=O` (stereo not given), the Potency entry was “inactive”.

In the case of `CC1(C)CC(O)CC(C)(C)N1[O]`, the Potency entry is “inactive”.
